Measurements reported in PubChem BioAssay (EPA / NIEHS).
Records with an inconclusive call do not appear. Active and inactive are the calls of the source. How the source made its calls, unless noted: active means hit-call score of the fitted dose curve at least 0.9, where 1 is the maximum; inactive means score below 0.9.

Key:
[1] = ATG_NFI_CIS: Attagene CIS-FACTORIAL HepG2 Assay for human Nuclear Factor I (NFI) (AID 2282989); conditions: HepG2 cis-regulatory reporter, NFI response element transcription; actives raise or lower the signal
How it was run: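 Reporter transcription driven by endogenous transcription factors in HepG2 cells; 24 h treatment. Quantitation by labelled RT-PCR fragments on capillary electrophoresis, gain- or loss-of-signal relative to DMSO.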

[2] = biological target: Myc proto-oncogene protein (Homo sapiens) (UniProt P01106); test: ATG_Myc_CIS: Attagene CIS-FACTORIAL HepG2 Assay for human Myelocytomatosis (Myc) Proto-Oncogene Transcription Factor (AID 2282990); conditions: HepG2, Attagene cis-reporter transcription factor activity; actives raise or lower the signal
How it was run: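 HepG2, transient MRTU transfection (cis promoters, endogenous TFs); 24 h dosing; TriZol RNA → oligo(dT) RT → PCR → 6-FAM primer extension → HpaI cut → CE. Bidirectional fit vs DMSO.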

[3] = ATG_NF_kB_CIS: Attagene CIS-FACTORIAL HepG2 Assay for human Nuclear Factor Kappa B (NF-kB) (AID 2282991); conditions: HepG2 Attagene cis-factorial NF-kB reporter mRNA; actives raise or lower the signal
How it was run: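 HepG2, transient multi-reporter transfection, cis promoter elements (endogenous TFs). 24 h exposure. Total RNA → RT → PCR → 6-FAM label → HpaI → CE. Gain/loss vs DMSO.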

[4] = ATG_NRF2_ARE_CIS: Attagene CIS-FACTORIAL HepG2 Assay for human Nuclear Factor Erythroid 2 Related Factor 2 (NFR2) response to Antioxidant Response Elements (ARE) (AID 2282992); conditions: HepG2 Attagene ARE/NRF2 reporter, transcription factor activity; actives raise or lower the signal;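 on AC50: reporter mRNA level measured by RT-PCR and capillary electrophoresis fluorescence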
How it was run: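 HepG2 cells transiently transfected with multiplexed cis-element reporter constructs, 24 h after chemical dosing; reporter mRNA quantified by RT-PCR, fluorescent primer extension, HpaI digestion and capillary electrophoresis. Bidirectional fit relative to DMSO.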

[5] = ATG_Oct_MLP_CIS: Attagene CIS-FACTORIAL HepG2 Assay for human Octamer-Binding Transcription Factor (Oct) (AID 2282993); conditions: HepG2 Attagene cis-factorial Oct reporter, mRNA; actives raise or lower the signal
How it was run: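 Transfected HepG2 cells, 24 h treatment. Reporter mRNA quantified by RT-PCR–capillary electrophoresis; bidirectional fitting against DMSO.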

[6] = biological target: Cellular tumor antigen p53 (Homo sapiens) (UniProt P04637); test: ATG_p53_CIS: Attagene CIS-FACTORIAL HepG2 Assay for human p53 Transcription Factor (AID 2282994); conditions: HepG2 p53 cis-element reporter, Attagene mRNA; actives raise or lower the signal
How it was run: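 HepG2 cells transiently transfected with cis-regulated multiple reporter transcription units, dosed 24 h. Reporter mRNA measured by RT-PCR, 6-FAM primer extension, HpaI digestion and capillary electrophoresis; bidirectional fit relative to DMSO.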

[7] = BSK_3C_TissueFactor: BioMAP Diversity Plus: 3C Assay for Tissue Factor Biomarker Activity (AID 2282997); conditions: BioMAP 3C HUVEC, tissue factor biomarker readout; actives raise or lower the signal
How it was run: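 Dosing of human umbilical vein endothelial cells preceded a 24 h incubation. Tissue Factor was then read by ELISA, with increases and decreases both scored relative to DMSO controls.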

[8] = BSK_3C_uPAR: BioMAP Diversity Plus: 3C Assay for Urokinase-type plasminogen activator receptor (uPAR) Biomarker Activity (AID 2282998); conditions: BioMAP 3C HUVEC, uPAR biomarker ELISA; actives raise or lower the signal
How it was run: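 Readout: ELISA for surface uPAR. System: human umbilical vein endothelial primary cells, 24 h after chemical exposure. Analysis: bidirectional fit, DMSO baseline.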

[9] = BSK_3C_VCAM1: BioMAP Diversity Plus: 3C Assay for Vascular cell adhesion molecule 1 (VCAM1) Biomarker Activity (AID 2282999); conditions: BioMAP 3C HUVEC, VCAM1 ELISA, cytokine-stimulated; actives raise or lower the signal
How it was run: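 Endothelial cells from human umbilical vein are treated with test chemical. At 24 h, VCAM-1 is measured by ELISA, and responses in either direction are fitted relative to DMSO.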

[10] = BSK_4H_Eotaxin3: BioMAP Diversity Plus: 4H Assay for Eotaxin 3 Biomarker Activity (AID 2283000); conditions: primary human endothelial cells (HUVEC); actives raise or lower the signal
How it was run: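 Human umbilical vein endothelial cells (BSK_4H system) dosed with test chemical; Eotaxin-3 (CCL26) measured by ELISA 24 h after dosing. Bidirectional curve fitting relative to DMSO negative control as baseline.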

[11] = biological target: human Peroxisome Proliferator-activated Receptor delta (PPARd), PPARD (gene 5467) (UniProt Q03181); test: ATG_PPARd_TRANS: Attagene TRANS-FACTORIAL HepG2 Assay for human Peroxisome Proliferator-activated Receptor delta (PPARd) (AID 2283002; active means hit-call score of the fitted dose curve at least 0.9, where 1 is the maximum)
How it was run: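 Transient HepG2 transfection (multiple GAL4-UAS RTUs, chimeric receptor-Gal4); 24 h dosing; total RNA → oligo(dT) RT → PCR → 6-FAM primer extension → HpaI cut → CE. Positive direction vs DMSO.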

[12] = read-out: Intercellular Adhesion Molecule 1 (ICAM1), ICAM1 (gene 3383); test: BSK_3C_ICAM1: BioMAP Diversity Plus: 3C Assay for Intercellular Adhesion Molecule 1 (ICAM1) Biomarker Activity (AID 2283003); conditions: primary human endothelial cells (HUVEC); actives raise or lower the signal
How it was run: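 ICAM-1 levels measured by ELISA after HUVEC cultures in the 3C system had been dosed for 24 h. Gain or loss of signal relative to DMSO was fitted in both directions.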

[13] = biological target: human Retinoic Acid Receptor beta (RARb), RARB (gene 5915) (UniProt P10826); test: ATG_RARb_TRANS: Attagene TRANS-FACTORIAL HepG2 Assay for human Retinoic Acid Receptor beta (AID 2283004; active means hit-call score of the fitted dose curve at least 0.9, where 1 is the maximum)
How it was run: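 Induction of reporter mRNA from a chimeric RARb-Gal4 construct was measured by RT-PCR, FAM labelling, HpaI digestion and capillary electrophoresis. Measurements followed 24 h compound treatment of transiently transfected human HepG2 liver cells, with DMSO as baseline.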

[14] = BSK_3C_Proliferation: Cell Proliferation Assessment in the BioMAP Diversity Plus: 3C Assay (AID 2283006); conditions: primary human endothelial cells (HUVEC);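 on AC50: potency may reflect either rise or fall in cell number versus DMSO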
How it was run: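 Read-out is total protein by SRB absorbance at 560 nm, taken as a proxy for relative cell number. Primary human umbilical vein endothelium cultured below confluence was dosed for 48 h, TCA-fixed and SRB-stained; curves were fitted bidirectionally versus DMSO.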

[15] = biological target: Nuclear receptor subfamily 1 group I member 2 (Homo sapiens) (UniProt O75469); test: ATG_PXR_TRANS: Attagene TRANS-FACTORIAL HepG2 Assay for human Pregnane X Receptor (PXR) (AID 2283008; active means hit-call score of the fitted dose curve at least 0.9, where 1 is the maximum)
How it was run: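 HepG2 cells transiently transfected with GAL4-UAS reporter units and PXR-Gal4 chimera, exposed 24 h. Reporter mRNA quantified by RT-PCR, fluorescent labelling, HpaI digestion and capillary electrophoresis; gain of signal vs DMSO.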

[16] = biological target: human Retinoic Acid Receptor gamma (RARg), RARG (gene 5916) (UniProt P13631); test: ATG_RARg_TRANS: Attagene TRANS-FACTORIAL HepG2 Assay for human Retinoic Acid Receptor gamma (RARg) (AID 2283009; active means hit-call score of the fitted dose curve at least 0.9, where 1 is the maximum)
How it was run: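 Transient transfection of HepG2 with multi-reporter constructs, then 24 h chemical treatment. Total RNA isolated, reverse-transcribed, PCR-amplified, fluorescently labelled and resolved by capillary electrophoresis; activity scored as mRNA induction versus DMSO.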

[17] = biological target: human RAR-related Orphan Receptor gamma (RORg), RORC (gene 6097) (UniProt P51449); test: ATG_RORg_TRANS: Attagene TRANS-FACTORIAL HepG2 Assay for human RAR-related Orphan Receptor gamma (RORg) (AID 2283011; active means hit-call score of the fitted dose curve at least 0.9, where 1 is the maximum)
How it was run: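 Reporter transcripts from a transfected RORg-GAL4 chimera in HepG2 cells were quantified 24 h after dosing by RT-PCR, 6-FAM labelling, HpaI digestion and capillary electrophoresis; increases over DMSO baseline were fitted.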

[18] = biological target: Retinoic acid receptor alpha (Homo sapiens) (UniProt P10276); test: ATG_RARa_TRANS: Attagene TRANS-FACTORIAL HepG2 Assay for human Retinoic Acid Receptor alpha (RARa) (AID 2283005; active means hit-call score of the fitted dose curve at least 0.9, where 1 is the maximum;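 on AC50: potency for increased reporter signal meaning RARa activation over DMSO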)
How it was run: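 Reporter transcripts, measured by RT-PCR with fluorescent labeling and capillary electrophoresis after 24 h dosing, reflect activity of an exogenous human RARa–GAL4 fusion in transiently transfected HepG2. Fitted for increase relative to DMSO.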

[19] = biological target: Peroxisome proliferator-activated receptor gamma (Homo sapiens) (UniProt P37231); test: ATG_PPARg_TRANS: Attagene TRANS-FACTORIAL HepG2 Assay for human Peroxisome Proliferator-activated Receptor-gamma (PPARg) (AID 2283007; active means hit-call score of the fitted dose curve at least 0.9, where 1 is the maximum)
How it was run: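 Multiplexed reporter transcription units in HepG2, 24 h dosing, reporter transcripts quantified by fluorescent RT-PCR and capillary electrophoresis. Increase over DMSO scored.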

Measured: AC50

Sequence of human RAR-related Orphan Receptor gamma (RORg), RORC (gene 6097) (P51449 whole entry, looked up, the tested form may be a part): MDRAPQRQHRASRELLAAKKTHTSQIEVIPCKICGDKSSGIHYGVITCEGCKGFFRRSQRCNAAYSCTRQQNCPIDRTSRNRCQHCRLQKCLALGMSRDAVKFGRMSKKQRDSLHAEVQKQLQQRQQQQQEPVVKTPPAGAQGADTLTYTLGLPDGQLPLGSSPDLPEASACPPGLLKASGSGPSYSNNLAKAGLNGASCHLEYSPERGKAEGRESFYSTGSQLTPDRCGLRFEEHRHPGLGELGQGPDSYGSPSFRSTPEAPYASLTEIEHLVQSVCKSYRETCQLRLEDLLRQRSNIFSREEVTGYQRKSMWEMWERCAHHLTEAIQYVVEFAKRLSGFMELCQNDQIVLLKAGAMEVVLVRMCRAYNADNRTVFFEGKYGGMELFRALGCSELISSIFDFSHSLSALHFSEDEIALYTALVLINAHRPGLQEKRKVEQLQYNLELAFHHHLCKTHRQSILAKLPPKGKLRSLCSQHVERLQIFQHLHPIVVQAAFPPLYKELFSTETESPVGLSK
Sequence of Cellular tumor antigen p53 (Homo sapiens) (P04637 whole entry, looked up): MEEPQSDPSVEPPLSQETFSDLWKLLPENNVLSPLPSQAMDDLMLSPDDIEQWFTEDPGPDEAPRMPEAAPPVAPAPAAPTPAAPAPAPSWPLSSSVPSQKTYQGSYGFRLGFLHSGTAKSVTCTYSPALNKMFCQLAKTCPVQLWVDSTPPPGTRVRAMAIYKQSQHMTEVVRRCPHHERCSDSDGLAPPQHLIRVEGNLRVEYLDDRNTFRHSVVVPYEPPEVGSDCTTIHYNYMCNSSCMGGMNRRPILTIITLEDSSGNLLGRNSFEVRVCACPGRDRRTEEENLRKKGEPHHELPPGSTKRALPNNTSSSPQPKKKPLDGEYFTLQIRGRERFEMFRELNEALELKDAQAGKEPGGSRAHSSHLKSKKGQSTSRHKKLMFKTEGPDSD
Sequence of Myc proto-oncogene protein (Homo sapiens) (P01106 whole entry, looked up): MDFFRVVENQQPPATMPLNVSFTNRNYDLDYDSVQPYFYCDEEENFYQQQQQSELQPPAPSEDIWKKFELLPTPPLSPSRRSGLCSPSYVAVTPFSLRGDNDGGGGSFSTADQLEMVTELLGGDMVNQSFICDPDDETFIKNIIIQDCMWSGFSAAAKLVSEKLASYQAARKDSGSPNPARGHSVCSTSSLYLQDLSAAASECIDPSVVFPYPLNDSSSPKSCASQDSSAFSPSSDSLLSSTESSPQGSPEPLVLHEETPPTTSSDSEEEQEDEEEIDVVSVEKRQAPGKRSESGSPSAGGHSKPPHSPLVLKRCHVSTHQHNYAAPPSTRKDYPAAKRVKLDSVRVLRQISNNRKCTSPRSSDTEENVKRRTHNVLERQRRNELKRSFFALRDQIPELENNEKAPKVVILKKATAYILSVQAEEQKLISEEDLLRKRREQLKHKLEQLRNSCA
Sequence of human Retinoic Acid Receptor gamma (RARg), RARG (gene 5916) (P13631 whole entry, looked up): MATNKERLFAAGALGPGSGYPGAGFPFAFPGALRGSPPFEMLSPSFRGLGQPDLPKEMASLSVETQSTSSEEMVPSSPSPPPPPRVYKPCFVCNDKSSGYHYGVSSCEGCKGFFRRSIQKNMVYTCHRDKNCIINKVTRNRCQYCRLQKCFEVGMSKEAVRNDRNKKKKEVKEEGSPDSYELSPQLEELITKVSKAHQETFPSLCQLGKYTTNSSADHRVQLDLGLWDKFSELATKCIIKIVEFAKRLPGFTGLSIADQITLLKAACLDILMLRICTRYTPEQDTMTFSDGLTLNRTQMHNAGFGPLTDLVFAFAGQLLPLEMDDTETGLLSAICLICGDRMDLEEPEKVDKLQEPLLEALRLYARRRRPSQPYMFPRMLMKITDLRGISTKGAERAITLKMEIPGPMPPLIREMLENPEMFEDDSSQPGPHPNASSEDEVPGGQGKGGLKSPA
Sequence of human Peroxisome Proliferator-activated Receptor delta (PPARd), PPARD (gene 5467) (Q03181 whole entry, looked up, the tested form may be a part): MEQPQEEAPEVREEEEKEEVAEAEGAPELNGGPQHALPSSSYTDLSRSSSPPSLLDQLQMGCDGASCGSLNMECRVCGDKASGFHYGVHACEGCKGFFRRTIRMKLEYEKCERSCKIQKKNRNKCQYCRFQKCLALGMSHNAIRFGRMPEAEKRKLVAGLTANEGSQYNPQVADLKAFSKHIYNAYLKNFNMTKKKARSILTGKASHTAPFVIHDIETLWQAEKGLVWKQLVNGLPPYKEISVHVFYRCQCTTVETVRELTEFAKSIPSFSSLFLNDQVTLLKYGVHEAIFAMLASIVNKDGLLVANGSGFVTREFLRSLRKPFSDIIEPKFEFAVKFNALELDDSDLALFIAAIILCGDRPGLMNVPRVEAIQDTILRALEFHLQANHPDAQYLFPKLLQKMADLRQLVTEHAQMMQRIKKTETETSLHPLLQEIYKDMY
Sequence of human Retinoic Acid Receptor beta (RARb), RARB (gene 5915) (P10826 whole entry, looked up, the tested form may be a part): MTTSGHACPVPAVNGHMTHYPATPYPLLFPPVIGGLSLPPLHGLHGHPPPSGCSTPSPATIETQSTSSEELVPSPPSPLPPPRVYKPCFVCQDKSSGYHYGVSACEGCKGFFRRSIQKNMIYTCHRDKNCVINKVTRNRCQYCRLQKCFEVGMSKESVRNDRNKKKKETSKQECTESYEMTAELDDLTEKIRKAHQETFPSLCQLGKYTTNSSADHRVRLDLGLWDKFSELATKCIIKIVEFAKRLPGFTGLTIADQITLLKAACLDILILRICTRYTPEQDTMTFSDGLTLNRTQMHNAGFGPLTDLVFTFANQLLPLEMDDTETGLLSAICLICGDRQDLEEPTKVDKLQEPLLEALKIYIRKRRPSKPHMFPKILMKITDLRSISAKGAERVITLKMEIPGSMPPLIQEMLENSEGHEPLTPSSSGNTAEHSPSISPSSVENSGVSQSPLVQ
Sequence of Nuclear receptor subfamily 1 group I member 2 (Homo sapiens) (O75469 whole entry, looked up, the tested form may be a part): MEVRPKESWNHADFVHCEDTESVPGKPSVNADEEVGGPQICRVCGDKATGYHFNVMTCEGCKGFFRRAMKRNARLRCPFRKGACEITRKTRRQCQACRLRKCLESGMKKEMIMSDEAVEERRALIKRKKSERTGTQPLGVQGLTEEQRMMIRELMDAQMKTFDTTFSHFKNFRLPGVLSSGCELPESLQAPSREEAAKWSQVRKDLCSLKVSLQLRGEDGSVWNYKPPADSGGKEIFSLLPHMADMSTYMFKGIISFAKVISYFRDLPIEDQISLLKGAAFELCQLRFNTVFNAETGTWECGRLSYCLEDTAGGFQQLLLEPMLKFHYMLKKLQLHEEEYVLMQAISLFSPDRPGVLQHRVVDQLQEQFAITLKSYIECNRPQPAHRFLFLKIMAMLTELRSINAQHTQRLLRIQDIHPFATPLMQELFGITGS
Sequence of Retinoic acid receptor alpha (Homo sapiens) (P10276 whole entry, looked up, the tested form may be a part): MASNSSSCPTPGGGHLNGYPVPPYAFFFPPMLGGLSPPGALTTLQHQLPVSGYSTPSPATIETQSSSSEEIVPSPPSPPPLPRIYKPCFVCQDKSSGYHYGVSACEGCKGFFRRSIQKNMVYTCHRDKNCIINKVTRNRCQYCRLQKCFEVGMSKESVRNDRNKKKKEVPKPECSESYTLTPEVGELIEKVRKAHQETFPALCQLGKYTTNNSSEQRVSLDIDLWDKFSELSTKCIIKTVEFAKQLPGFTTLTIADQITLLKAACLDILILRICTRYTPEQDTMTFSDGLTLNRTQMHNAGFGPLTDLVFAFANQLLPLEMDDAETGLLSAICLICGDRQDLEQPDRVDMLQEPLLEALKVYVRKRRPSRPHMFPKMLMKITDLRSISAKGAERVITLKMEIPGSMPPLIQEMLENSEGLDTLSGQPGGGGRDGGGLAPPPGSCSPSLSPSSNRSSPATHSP
Sequence of Peroxisome proliferator-activated receptor gamma (Homo sapiens) (P37231 whole entry, looked up): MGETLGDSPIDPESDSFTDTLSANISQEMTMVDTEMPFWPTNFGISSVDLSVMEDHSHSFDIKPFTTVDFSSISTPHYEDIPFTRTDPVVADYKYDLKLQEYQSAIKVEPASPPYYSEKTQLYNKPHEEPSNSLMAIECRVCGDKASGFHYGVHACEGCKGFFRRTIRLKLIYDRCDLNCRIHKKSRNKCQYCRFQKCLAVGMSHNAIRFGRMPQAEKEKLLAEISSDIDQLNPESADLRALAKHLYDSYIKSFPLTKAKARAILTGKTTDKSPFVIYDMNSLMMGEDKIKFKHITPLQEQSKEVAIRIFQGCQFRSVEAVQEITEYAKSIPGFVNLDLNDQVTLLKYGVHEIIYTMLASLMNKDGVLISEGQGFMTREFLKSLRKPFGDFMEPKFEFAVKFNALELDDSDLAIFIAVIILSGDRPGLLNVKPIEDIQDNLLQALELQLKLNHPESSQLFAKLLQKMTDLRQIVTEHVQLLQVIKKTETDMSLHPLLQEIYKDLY

CNS(=O)(=O)c1cc(C(=O)N2CCC(CCN3C4CCC3CC(n3c(C)nc5ccccc53)C4)(c3cccc(F)c3)CC2)c(Cl)cc1F (centres undefined)
inactive: [1] | [2] | [5] | [7] | [11] | [12] | [13] | [16] | [17]
active: [3] 5.18 µM | [4] 2.71 µM | [6] 6.99 µM | [8] 16.7 µM | [9] 13.5 µM | [10] 30.9 µM | [14] 15.4 µM | [15] 0.779 µM

NC(=O)NO
inactive: [1] | [2] | [3] | [4] | [5] | [6] | [7] | [8] | [9] | [10] | [11] | [12] | [18] | [14] | [15] | [17]

CCn1nc(Cc2ccccc2)cc1C1CCN(C[C@H]2C[C@H](N(C)[C@@H](C(=O)O)C(C)C)C[C@@H]2c2cccc(F)c2)CC1
active: [3] 38.2 µM | [4] 51.5 µM | [6] 100 µM
inactive: [1] | [2] | [5] | [7] | [8] | [9] | [10] | [11] | [12] | [14] | [19] | [15]

CC(C)CCCCCCCOC(=O)CCCCC(=O)OCCCCCCCC(C)C
inactive: [1] | [2] | [3] | [4] | [5] | [6] | [7] | [8] | [9] | [10] | [12] | [13] | [14] | [16] | [17]
active: [18] 28.8 µM

Clc1nc(Cl)c(Cl)c(Cl)c1Cl
inactive: [1] | [2] | [3] | [5] | [6] | [7] | [8] | [10] | [11] | [12] | [13] | [16] | [17]
active: [4] 11.2 µM | [9] 16.5 µM | [14] 20 µM

COC(=O)c1ccccc1O
active: [5] 59.6 µM | [15] 24.9 µM
inactive: [1] | [2] | [3] | [4] | [6] | [7] | [8] | [9] | [10] | [11] | [12] | [13] | [18] | [14] | [16]

CC(C)c1cccc(C(C)C)c1N1C(=O)c2ccc(O)cc2C1=O
active: [1] 62.9 µM | [2] 164 µM | [4] 25.2 µM | [5] 76.2 µM | [6] 166 µM | [8] 19 µM | [9] 16.7 µM | [10] 30.8 µM | [14] 3.32 µM | [15] 0.242 µM
inactive: [3] | [7] | [11] | [12] | [18] | [19] | [16]
